Reference: PubChem BioAssay (NCATS)
Inconclusive results are not listed. Calls follow the shape of the dose curve; as a rule, active = well fitted curve in either direction with a large enough effect (not every such curve was filed as active); inconclusive = small, poorly fitted or top-dose-only effect, or another doubt; inactive = flat fitted curve, though single readings scatter.

Each compound was assayed against Mitogen-activated protein kinase 10 (Mus musculus) (UniProt Q61831) (assay: JNK3 AlphaScreen Assay (AID 530;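 also: kinase came from lysate of stimulated human HepG2 cells; signal reports phosphorylation of biotinylated GST-cJun 1-79 at Ser73 with 10 µM ATP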)). Settings: JNK3 lysate, c-Jun phosphorylation; series mostly up to 11.4 µM; activity change, negative = inhibition: at the top concentration.
Outline: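 Compound titrations were preincubated 15 minutes at room temperature with substrate, antibody and pre-activated JNK3-containing HepG2 lysate. Reactions were started with 10 uM ATP and stopped with EDTA-containing bead buffer for AlphaScreen detection.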
% is scaled to controls: 0 for no effect and ±100 for the full control effect.

Activity change, negative = inhibition, inactive:
CN(C)CCCN1c2ccccc2Sc2ccc3ccccc3c21 5.85%, ClC(=Nc1cccc2ccccc12)N(c1ccccc1)c1ccccc1 -0.203%, O=C(c1ccncc1)N1CCC2(CCCN(c3cccc(-c4ccccc4)c3)C2)CC1 -29.3% [at 57.1 µM], Cc1ccc(-c2nc(-c3nccc4ccccc34)oc2-c2ccccc2)cc1 22.9%, COc1ccc2c(c1)N(CC[C@H]1CCCCN1C)c1ccccc1S2 -12.7%, COc1ccc(Oc2ncc3nc(CCc4ccccc4)c(=O)n(C4CC4)c3n2)cc1 27% [at 57.1 µM], Cc1nnc(S(=O)(=O)c2ccc(N=Nc3c(N)nc(N)nc3N)cc2)s1 -2.96%, COc1ccc2c(=O)cc(-c3ccncc3)oc2c1OC 3.62%, COc1cccc2c1[C@H](CO)N1[C@H](C#N)[C@@H]3C[C@H](C(=O)O)[C@@H]([C@@H]1C2)N3C -1.75%, CN(C)CCCN1c2ccc3ccccc3c2Sc2cccc(Cl)c21 -2.29%, COc1cccc(Nc2ncc3ncc(=O)n(C4CC4)c3n2)c1 -27.4% [at 57.1 µM], CN(C)CCCN1c2ccc(O)cc2Sc2ccc(Cl)cc21 2.91%, C=C(C)COc1ccc2c(c1)CCC1C2CC[C@]2(C)C(=O)/C(=N/O)CC12 (some centres undefined) -6.87%, CCCCNN 1.9%, CC(CC(=O)O)(CC(=O)O)c1ccccc1 -1.94%, OC[C@@H]1O[C@@H](N2CCN([C@@H]3O[C@@H](CO)[C@@H](O)[C@H](O)[C@H]3O)CC2)[C@@H](O)[C@H](O)[C@H]1O 3.44%, O=C1c2ccccc2C(O)(O)[C@@]1(O)[C@]1(O)C(=O)c2ccccc2C1(O)O -1.43%, c1ccc2cc(NCNc3ccc4ccccc4c3)ccc2c1 13.8%, N#Cc1c(NC(=O)C(F)(F)F)sc2c3c(=O)c4ccccc4c(=O)c=3oc3ccccc3c12 25.2%, NCCSCCC(=O)O -0.971%, O=C1Oc2ccccc2C(=O)/C1=C\N1C(=O)N/C(=C\c2ccccc2O)C1=O -6.74%, CC(=O)Nc1ccc(Cc2ccc3[nH]c(=O)cc(C)c3c2)cc1 5.69%, Cc1cccc(CNc2ncnc3ccc(-c4ccc(C(=O)N(C)C)cc4)cc23)c1 -12.5% [at 57.1 µM], COc1ccc2nc3cc(Cl)ccc3c(Nc3ccc(O)c(CN4CCN(C)CC4)c3)c2c1 9.64%, C[C@@H]1CCCN(C[C@@H](O)CN2CCCc3ccccc32)C1 -1.73%, C[N+](C)([O-])CCC=C1c2ccccc2CCc2ccccc21 -1.6%, Cc1cc(Cl)nc(NC(=O)CSc2ccc(Cl)cc2)n1 3.29%, CSc1ccc2c(c1)N(CCCN(C)C)c1ccccc1S2 -5.53%, C[C@@]12CC[C@@H]3[C@@H](CC[C@H]4C[C@@H](O)CC[C@]43C)[C@H]1CC[C@@H]2c1cc(C(F)(F)F)n[nH]1 3.13%, CC(=O)O[C@H]1CC[C@@]2(C)C(=CC[C@@H]3[C@@H]4CC[C@H](c5cc(C(F)(F)F)n(C(C)=O)n5)[C@]4(C)CC[C@@H]32)C1 -0.246%, O=C1C(Cl)=C(Sc2nnc3c4ccccc4c4ccccc4c3n2)C(=O)c2ccccc21 -3.27%, Cc1c(S(=O)(=O)O)ccc(N=Nc2c(O)c(C(=O)O)cc3ccccc23)c1Cl -19.7%, Cc1ccc(N=Nc2c(O)c3ccccc3[nH]c2=O)c(S(=O)(=O)N(C)C)c1 0.501%, O=[N+]([O-])c1ccc(S(=O)(=O)Cc2ccccc2)c2nonc12 -11.4%, Cn1c(=S)c2[nH]c(SCCCc3ccccc3)nc2n(C)c1=O -1.33%, C[C@]12CC[C@H]3c4ccc(O)cc4CC[C@@H]3[C@H]1CC[C@@H]2OC(=O)CCc1ccccc1 1.24%, Nc1nc(Sc2ccc([N+](=O)[O-])c3nonc23)c2[nH]cnc2n1 -6.47%, CN(C)CCCn1c2c3ccccc3ccc2c2oc(=O)c3ccccc3c21 16.6%, CC(C)[C@H](Sc1nc(N)nc2nc[nH]c12)C(=O)O 0.915%
